Source: PubChem BioAssay (National Center for Advancing Translational Sciences (NCATS))
Abeta yeast res = qHTS for compounds that reverse cellular toxicity of Amyloid beta (A-beta) peptide in yeast: Primary Screen; yeast expressing A-beta42, growth rescue, OD600, 48 h; response scale: 0% DMSO, 100% iron-clioquinol control; Potency, µM (titrated, usually from 46.1 µM), usual class: activators; hit rate 0.063% among 410,000; AID 1347071, 2019; further: nearly all actives have a fitted effect of over 55% in size
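Yeast growth medium received pinned compounds, then yeast cells expressing toxic A-beta were added; plates incubated at 30 C for 48 hr. Growth read as absorbance at 600 nm, normalized to DMSO and equimolar FeCl3 plus clioquinol controls.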
Mito fusion act = qHTS Assay for Small Molecule Inhibitors of Mitochondrial Division or Activators of Mitochondrial Fusion | Potency, µM (doses to about 46.1 µM), for the others: at the top dose growth rescue (activation), actives largely listed as activators | hit rate 0.23% among 320,000 | S. cerevisiae fusion-defective mutant growth rescue, CellTiterGlo 48 h; further: % of control where 0% means no effect; nearly all actives have a fitted effect of over 45% in size
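S. cerevisiae fusion-defective temperature-sensitive mutants (e.g. fzo1-1, mgm1-5) grown 48 h at 37C in YPEG (ethanol/glycerol non-fermentable) medium with 23 nl compound per well; growth rescue read as CellTiterGlo luminescence.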
aSyn rescue = qHTS of alpha-syn Inhibitors. Potency, µM (titrated, usually from 46.1 µM), for inactives: at the top dose growth rescue (activation), actives largely listed as activators. hit rate 0.14% among 370,000. AID 652106, 2013. Yeast expressing alpha-synuclein, growth rescue, BacTiter-Glo, 24 h; further: % of control where 0% means no effect; nearly all actives have a fitted effect of over 65% in size
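Rescue of yeast growth: cells expressing toxic alpha-synuclein, induced in galactose at OD600 0.02, incubated with compound 24 h at 30 C. ATP luminescence quantified growth; inhibitors of toxicity appear as activators.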
FUS yeast rescue = qHTS for Suppressors of FUS Proteinopathy: Primary screen using FUS-linked yeast assay; AID 1347120, 2019; S. cerevisiae FUS-expressing, growth rescue, OD600, 24 h; hit rate 0.24% among 390,000; Potency, µM (doses to about 76.6 µM), most hits filed as activators;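 further: plate controls were DMSO vehicle for no effect and reference control for full effect; nearly all actives have a fitted effect of over 55% in size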
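Yeast expressing FUS under galactose induction, OD 0.005 in 2% galactose medium; compounds in a dilution series, 24 h at 30C. Growth rescue by absorbance at 600 nm; CP55940 positive control, DMSO negative.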
TDP43 rescue = qHTS of TDP-43 Inhibitors. TDP-43 expressing yeast growth rescue, BacTiter-Glo, 24 h. Potency, µM (series often up to 46.1 µM), inactives show at the top dose growth rescue (activation), usual class: activators. hit rate 1.8% among 410,000. AID 652104, 2013; further: % of control where 0% means no effect; nearly all actives have a fitted effect of over 50% in size
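Readout is BacTiter-Glo luminescence of cell growth, so inhibitors register as activators. TDP-43-expressing yeast at OD600=0.02 in galactose medium, after raffinose pregrowth to mid-log, were incubated with compound for 24 hr at 30 deg C.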
* hit, by the source's call; i = inactive; ? = inconclusive; . = no result given; ! = a repeat was not active; [ ] = remark or other dose. This is a sample that favours compounds with a hit; in the whole collection about 2.2% have one here. The call rests on the fitted dose curve; in most records, active means well fitted curve in the direction sought with a large enough effect; inconclusive means small, poorly fitted or top-dose-only effect, or another doubt; inactive means no such curve, though single readings can be large; an effect the other way counts as inactive or inconclusive. Potency means the concentration at half of the fitted maximal effect.

SMILES	Abeta yeast res	Mito fusion act	aSyn rescue	FUS yeast rescue	TDP43 rescue
CC1Cc2cc(S(=O)(=O)NCCc3ccc(Cl)cc3)ccc2N1C(=O)C1CCC1 (stereo not drawn)	?	.	.	i	18µM*
O=Nc1c(-c2c(O)[nH]c3cc(Br)ccc23)[nH]c2ccccc12	i	1.8µM*!	-21%	i	-7%
Cc1c(Cl)cccc1N1CC(c2nc3ccccc3n2Cc2ccccc2F)CC1=O (stereo not drawn)	i	.	.	i	25µM*
Cc1cc(C)c(NC(=O)CNC(=O)COC(=O)Cc2cccs2)c(C)c1	i	-1%	-1%	i	11µM*
O=C(OCC(=O)N1CCCc2ccccc21)c1ccccc1[N+](=O)[O-]	i	19%	6%	.	35µM*
Cc1cc(C)c2c(n1)sc1c(N3CCCCC3)ncnc12	i	14%	-9%	i	4%
CCOC(=O)c1ccc(NC(=O)c2cc3cc(C)ccc3n2C)cc1	i	.	.	i	0%[9.22 µM]
CC(=O)Nc1ccc(NC(=O)/C=C/c2ccc(Cl)cc2)cc1	i	2%	-4%	i	4%
CCC[N+](C)(C)c1ccc(/C=C/c2ccnc3ccccc23)cc1	.	.	-63%	.	.
COc1ccc(/C=C/C(=O)c2ccc[nH]2)cc1OC	i	-3%	17%	i	?
CSc1ncc(CN2CCCC(C(=O)c3ccc(C(C)(C)C)cc3)C2)cn1 (stereo not drawn)	i	13µM*	2%	i	-9%
COc1ccc(-c2cc(C(=O)O)c(C)o2)cc1OC	i	-4%	.	i	20µM*
CCOC(=O)Cn1c(CN(Cc2ccccc2)Cc2ccccc2)nc2c1c(=O)n(C)c(=O)n2C	i	27%	1%	?	22µM*
c1ccc(-n2nnnc2Oc2ccc(-n3ccnc3)cc2)cc1	i	-6%	-13%	i	-7%
CCOC(=O)[C@]12CCCCC/C=C\1N(Cc1ccc(OC)cc1)C(=O)[C@H]2CC(=O)N1CCSCC1	.	.	.	i	.
COCc1cc(C)nc2sc(C(=O)N3CCCC3)c(N)c12	i	0%	-3%	i	-3%
CN(C)C(=O)c1cccc(-c2cccc(-c3nc(C(=O)NCc4ccccc4)cc4c3[C@H](CCO)N(S(=O)C(C)(C)C)C4)c2)c1 (stereo partly drawn)	i	.	-1%	i	16%
COc1ccc(CNS(=O)(=O)c2cnc(N)nc2)c(OC)c1	i	.	.	i	8%
Cc1ccc(NC(=O)Cn2nc(N3CCN(c4ccccc4)CC3)ccc2=O)cc1F	i	.	.	?	18µM*
Nc1ccc(N2CCN(c3ccccc3)CC2)c(F)c1	i	6%	1%	i	22µM*
CC1(C)Cc2cccc(OCC(=O)Nc3ccc(S(N)(=O)=O)cc3)c2O1	i	-1%	2%	i	18%
COc1cc(CNC(=O)c2cc(-c3cc(F)ccc3OC(C)C)n[nH]2)cc(OC)c1	i	.	-1%	i	?
COC(=O)c1ccc(Cn2nc([N+](=O)[O-])c(Br)c2C)cc1	?	-2%	?	i	14µM*
O=C(CS(=O)(=O)c1nc(-c2ccc(Cl)cc2)cn1-c1ccccc1)Nc1cccc(Cl)c1	i	.	.	?	?
O=C(COc1ccccc1)NCC(=O)N/N=C/c1cc(Br)ccc1OCc1ccccc1	i	18µM*	12%	i	-36%
SMILES	Abeta yeast res	Mito fusion act	aSyn rescue	FUS yeast rescue	TDP43 rescue
O=[N+]([O-])c1cccc(CNc2ccc3c(c2)CCC3)c1	i	14µM*	25%	i	9%
COc1ccc(S(=O)(=O)N(Cc2nc(-c3ccc(C)cc3)no2)C2CCCCC2)cc1	i	.	.	?	2%
COc1nnc(-c2ccc(N3CCCCC3)c(NC(C)=O)c2)c2ccccc12	i	25%	6%	i	22µM*
C/C(=N\NC(=O)c1c[nH]c2ccccc12)c1ccccn1	i	8%	-4%	i	8%
Cc1ccc(NC(=O)N2CCCC(c3ccccc3)C2)cc1 (stereo not drawn)	i	7%	-3%	i	18µM*
COc1ccc(/C=C(/C(=O)Nc2ccccc2C(=O)N2CCCC2)c2ccccc2)cc1	i	6%	-10%	i	?
CCOc1cc(C=NN2CCN(Cc3ccc(C)cc3)CC2)ccc1O	.	.	.	i	.
COc1ccc(NC(=O)C(Cl)=C(Cl)Cl)cn1	i	-3%	6%	i	13µM*
CC1CCN(C(=S)c2ccc(N(C)C)cc2)CC1	13µM*	-9%	-7%	i	-13%[1.82 µM]
O=C1C(SCCO)=C(SCCO)C(=O)c2ccccc21	i	?	-80%	i	22µM*
S=C(c1ccc(-c2ccc(Cl)cc2)o1)N1CCCCC1	i	9%	-18%	i	-20%
COc1ccc2c(c1)CC/C2=N\OC(=O)c1cccc(C)c1	i	?	-54%	.	5µM*
Cc1nc(CS(=O)(=O)c2ccc(Cl)cc2)cc(Sc2ccccc2Cl)n1	i	?	19%	i	35µM*
Cc1[nH]c2ccc(C(=O)N3CCN(c4ccccc4Cl)CC3)cc2c1C	i	8%	18µM*	i	20µM*
O=C(CN1N=C(c2ccc(Cl)cc2)CCC1=O)NCCc1ccc(Cl)cc1	?	.	.	?	22µM*
CCOC(=O)c1cccc(NC(=O)N2CC(CC)Oc3ccccc32)c1 (stereo not drawn)	i	.	.	i	14%
COc1ccc2oc(=O)c(-c3csc(-c4ccc(Br)cc4)n3)cc2c1	i	.	.	i	28%[9.22 µM]
COc1ccccc1-c1nc(-c2ccc(Br)cc2)no1	i	7%	-9%	i	-10%
COc1ccccc1CN(Cc1cc2cc(C)ccc2[nH]c1=O)Cc1nnnn1Cc1ccco1	i	12%	14%	16µM*	-2%
Cc1ccc(C(C(=O)NC(C)(C)C)N(C(=O)CCC(=O)Nc2ccccn2)c2ccccc2F)cc1 (stereo not drawn)	i	13%	0%	i	10%
Cc1csc(N/N=C/c2c(F)cccc2Cl)n1	i	-14%	-18%	i	28µM*
COCc1cc(=O)[nH]c(SCCS(=O)(=O)c2ccc(C)cc2)n1	i	-2%	-3%	i	-2%
